Measurements reported in ChEMBL document CHEMBL2218924, “A broad activity screen in support of a chemogenomic map for kinase signalling research and drug discovery” (Biochem J, 2013).

Tests used:
[1] = target: T1, cGMP-dependent protein kinase 1 (Homo sapiens) (UniProt Q13976); details: at 1 µM
T1 sequence (whole entry): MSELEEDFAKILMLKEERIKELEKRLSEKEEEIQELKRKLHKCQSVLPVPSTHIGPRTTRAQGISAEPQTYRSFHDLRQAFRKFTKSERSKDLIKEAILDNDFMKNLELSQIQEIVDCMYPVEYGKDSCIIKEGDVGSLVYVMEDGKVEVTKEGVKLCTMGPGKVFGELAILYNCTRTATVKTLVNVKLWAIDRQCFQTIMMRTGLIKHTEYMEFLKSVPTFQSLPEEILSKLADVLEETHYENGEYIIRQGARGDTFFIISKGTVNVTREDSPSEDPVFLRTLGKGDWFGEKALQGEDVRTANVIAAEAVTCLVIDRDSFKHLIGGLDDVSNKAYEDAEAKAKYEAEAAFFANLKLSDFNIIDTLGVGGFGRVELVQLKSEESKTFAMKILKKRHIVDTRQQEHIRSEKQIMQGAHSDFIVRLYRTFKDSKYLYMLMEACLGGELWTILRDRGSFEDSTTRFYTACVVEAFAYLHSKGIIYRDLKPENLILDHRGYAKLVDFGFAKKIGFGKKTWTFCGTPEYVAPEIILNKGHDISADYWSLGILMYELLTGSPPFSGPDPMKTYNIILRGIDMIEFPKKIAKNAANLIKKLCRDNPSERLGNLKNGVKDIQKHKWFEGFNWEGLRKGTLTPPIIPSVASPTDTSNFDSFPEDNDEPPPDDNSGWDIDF

[2] = target: T1, cGMP-dependent protein kinase 1 (Homo sapiens); details: at 10 µM
[3] = target: T1, cGMP-dependent protein kinase 1 (Homo sapiens); details: at 1 µM; remark: listed apart in the source
[4] = target: T1, cGMP-dependent protein kinase 1 (Homo sapiens); details: at 10 µM; remark: listed apart in the source
[5] = target: Serine/threonine-protein kinase N2 (Homo sapiens) (UniProt Q16513); details: at 1 µM
[6] = target: Serine/threonine-protein kinase N2 (Homo sapiens) (UniProt Q16513); details: at 10 µM
[7] = target: Serine/threonine-protein kinase pim-2 (Homo sapiens) (UniProt Q9P1W9); details: at 1 µM
[8] = target: T2, MAP kinase-activated protein kinase 5 (Homo sapiens) (UniProt Q8IW41); details: at 1 µM
T2 sequence (whole entry): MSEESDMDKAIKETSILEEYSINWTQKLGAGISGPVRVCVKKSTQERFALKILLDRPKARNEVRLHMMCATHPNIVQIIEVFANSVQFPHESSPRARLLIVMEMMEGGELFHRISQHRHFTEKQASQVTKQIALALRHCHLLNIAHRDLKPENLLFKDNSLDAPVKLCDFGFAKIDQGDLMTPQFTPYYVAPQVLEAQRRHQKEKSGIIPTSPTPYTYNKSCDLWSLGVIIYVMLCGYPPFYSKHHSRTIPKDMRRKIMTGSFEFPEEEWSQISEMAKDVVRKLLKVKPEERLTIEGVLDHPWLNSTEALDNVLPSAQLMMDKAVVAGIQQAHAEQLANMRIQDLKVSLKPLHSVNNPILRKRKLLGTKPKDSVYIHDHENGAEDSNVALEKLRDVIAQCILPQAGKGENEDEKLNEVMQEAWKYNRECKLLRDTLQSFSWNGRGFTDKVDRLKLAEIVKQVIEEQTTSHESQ

[9] = target: T2, MAP kinase-activated protein kinase 5 (Homo sapiens); details: at 10 µM
[10] = target: Tyrosine-protein kinase FRK (Homo sapiens) (UniProt P42685); details: at 1 µM
[11] = target: Tyrosine-protein kinase FRK (Homo sapiens) (UniProt P42685); details: at 10 µM
[12] = target: T3, Phosphorylase b kinase gamma catalytic chain, liver/testis isoform (Homo sapiens) (UniProt P15735); details: at 1 µM
T3 sequence (whole entry): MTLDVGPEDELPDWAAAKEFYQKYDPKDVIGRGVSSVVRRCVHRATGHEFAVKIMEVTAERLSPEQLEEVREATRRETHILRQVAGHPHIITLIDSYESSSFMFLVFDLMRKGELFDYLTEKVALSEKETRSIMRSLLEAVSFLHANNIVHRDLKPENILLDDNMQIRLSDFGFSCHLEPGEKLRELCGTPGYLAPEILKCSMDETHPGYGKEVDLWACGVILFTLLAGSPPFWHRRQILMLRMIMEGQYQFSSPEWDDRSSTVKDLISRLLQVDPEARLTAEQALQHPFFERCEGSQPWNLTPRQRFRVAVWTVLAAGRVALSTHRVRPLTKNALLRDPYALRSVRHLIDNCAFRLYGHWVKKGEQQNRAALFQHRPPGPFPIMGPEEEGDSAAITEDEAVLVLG

[13] = target: T3, Phosphorylase b kinase gamma catalytic chain, liver/testis isoform (Homo sapiens); details: at 10 µM
[14] = target: Serine/threonine-protein kinase pim-1 (Homo sapiens) (UniProt P11309); details: at 1 µM
[15] = target: Serine/threonine-protein kinase pim-1 (Homo sapiens) (UniProt P11309); details: at 10 µM
[16] = target: Serine/threonine-protein kinase pim-2 (Homo sapiens) (UniProt Q9P1W9); details: at 10 µM
[17] = target: Serine/threonine-protein kinase pim-3 (Homo sapiens) (UniProt Q86V86); details: at 1 µM
[18] = target: Serine/threonine-protein kinase pim-3 (Homo sapiens) (UniProt Q86V86); details: at 10 µM
[19] = target: Serine/threonine-protein kinase PLK1 (Homo sapiens) (UniProt P53350); details: at 1 µM
[20] = target: Serine/threonine-protein kinase PLK1 (Homo sapiens) (UniProt P53350); details: at 10 µM

Sequence of Serine/threonine-protein kinase N2 (Homo sapiens) (Q16513 whole entry, looked up): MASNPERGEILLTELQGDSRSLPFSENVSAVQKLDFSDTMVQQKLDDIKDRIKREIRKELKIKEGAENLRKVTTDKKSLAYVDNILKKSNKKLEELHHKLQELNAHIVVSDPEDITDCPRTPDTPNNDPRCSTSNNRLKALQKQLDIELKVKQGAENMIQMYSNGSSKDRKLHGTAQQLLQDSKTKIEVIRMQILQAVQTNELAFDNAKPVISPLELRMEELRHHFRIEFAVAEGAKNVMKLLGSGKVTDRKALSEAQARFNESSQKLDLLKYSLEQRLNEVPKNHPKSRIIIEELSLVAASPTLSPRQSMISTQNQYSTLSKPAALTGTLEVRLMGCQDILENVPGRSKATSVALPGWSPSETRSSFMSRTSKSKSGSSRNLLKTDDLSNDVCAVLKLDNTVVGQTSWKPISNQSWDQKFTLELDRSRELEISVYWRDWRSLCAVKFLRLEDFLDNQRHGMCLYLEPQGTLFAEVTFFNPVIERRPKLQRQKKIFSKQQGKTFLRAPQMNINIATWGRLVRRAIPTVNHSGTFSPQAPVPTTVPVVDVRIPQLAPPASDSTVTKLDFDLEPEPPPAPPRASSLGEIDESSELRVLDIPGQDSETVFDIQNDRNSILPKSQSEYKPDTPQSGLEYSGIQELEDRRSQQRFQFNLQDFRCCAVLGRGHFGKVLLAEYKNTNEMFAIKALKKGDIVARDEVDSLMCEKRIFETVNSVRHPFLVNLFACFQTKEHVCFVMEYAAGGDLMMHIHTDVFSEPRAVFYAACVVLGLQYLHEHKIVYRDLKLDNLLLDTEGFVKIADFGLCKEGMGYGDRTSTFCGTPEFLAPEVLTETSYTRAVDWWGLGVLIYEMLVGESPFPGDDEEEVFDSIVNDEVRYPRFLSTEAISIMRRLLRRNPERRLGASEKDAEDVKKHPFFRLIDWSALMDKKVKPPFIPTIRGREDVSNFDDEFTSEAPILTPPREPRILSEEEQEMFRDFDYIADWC
Sequence of Serine/threonine-protein kinase pim-2 (Homo sapiens) (Q9P1W9 whole entry, looked up): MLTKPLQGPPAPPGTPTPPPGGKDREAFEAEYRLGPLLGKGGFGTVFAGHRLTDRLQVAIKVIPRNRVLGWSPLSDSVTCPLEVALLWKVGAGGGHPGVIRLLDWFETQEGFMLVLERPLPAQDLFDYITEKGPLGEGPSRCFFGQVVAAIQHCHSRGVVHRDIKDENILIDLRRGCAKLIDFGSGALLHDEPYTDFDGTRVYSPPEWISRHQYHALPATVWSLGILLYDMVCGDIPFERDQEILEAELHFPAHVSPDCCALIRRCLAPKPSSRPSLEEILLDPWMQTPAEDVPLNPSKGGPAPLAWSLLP
Sequence of Serine/threonine-protein kinase PLK1 (Homo sapiens) (P53350 whole entry): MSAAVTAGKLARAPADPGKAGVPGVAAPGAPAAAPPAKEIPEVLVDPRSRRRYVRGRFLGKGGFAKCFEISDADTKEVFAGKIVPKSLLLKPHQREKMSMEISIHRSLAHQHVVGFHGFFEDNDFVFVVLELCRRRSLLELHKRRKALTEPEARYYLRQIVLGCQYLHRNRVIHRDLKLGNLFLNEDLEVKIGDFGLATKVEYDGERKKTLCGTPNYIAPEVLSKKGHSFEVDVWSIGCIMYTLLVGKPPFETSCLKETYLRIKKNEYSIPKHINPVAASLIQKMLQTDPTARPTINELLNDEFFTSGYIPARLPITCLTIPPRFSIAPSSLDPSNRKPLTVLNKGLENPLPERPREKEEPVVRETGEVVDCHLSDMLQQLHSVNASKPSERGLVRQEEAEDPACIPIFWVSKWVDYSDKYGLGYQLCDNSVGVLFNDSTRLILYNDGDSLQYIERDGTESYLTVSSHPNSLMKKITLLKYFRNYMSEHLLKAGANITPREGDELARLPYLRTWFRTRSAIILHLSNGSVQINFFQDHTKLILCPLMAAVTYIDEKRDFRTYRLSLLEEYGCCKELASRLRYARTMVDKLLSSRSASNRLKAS
Sequence of Tyrosine-protein kinase FRK (Homo sapiens) (P42685 whole entry, canonical isoform): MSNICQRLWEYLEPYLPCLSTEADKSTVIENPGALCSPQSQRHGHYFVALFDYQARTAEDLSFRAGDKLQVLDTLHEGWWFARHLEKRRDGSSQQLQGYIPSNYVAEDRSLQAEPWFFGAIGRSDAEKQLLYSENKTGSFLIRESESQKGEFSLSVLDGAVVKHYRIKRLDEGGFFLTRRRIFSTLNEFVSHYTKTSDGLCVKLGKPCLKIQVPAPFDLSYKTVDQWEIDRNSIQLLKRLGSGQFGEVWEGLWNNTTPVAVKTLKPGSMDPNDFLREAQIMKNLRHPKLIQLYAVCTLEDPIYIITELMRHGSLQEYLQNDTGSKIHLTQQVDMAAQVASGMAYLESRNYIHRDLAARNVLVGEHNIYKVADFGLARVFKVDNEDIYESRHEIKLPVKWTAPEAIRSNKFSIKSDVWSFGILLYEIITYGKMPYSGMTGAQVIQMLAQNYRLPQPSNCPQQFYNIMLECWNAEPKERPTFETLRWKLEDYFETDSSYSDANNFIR
Sequence of Serine/threonine-protein kinase pim-1 (Homo sapiens) (P11309 whole entry, looked up): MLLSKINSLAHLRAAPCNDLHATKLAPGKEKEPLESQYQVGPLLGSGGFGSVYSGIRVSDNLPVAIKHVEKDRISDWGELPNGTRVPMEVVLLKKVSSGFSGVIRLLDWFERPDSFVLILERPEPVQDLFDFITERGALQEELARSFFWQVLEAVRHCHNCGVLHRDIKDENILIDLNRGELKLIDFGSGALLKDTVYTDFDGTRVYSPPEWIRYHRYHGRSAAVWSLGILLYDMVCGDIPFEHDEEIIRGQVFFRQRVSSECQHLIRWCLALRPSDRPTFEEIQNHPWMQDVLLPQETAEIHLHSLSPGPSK

Work on `O=S(=O)(c1cccc2cnccc12)N1CCCNCC1` yielded a residual activity [1] of 57%, a residual activity [2] of 17% and a residual activity [3] of 68%. For the same compound, the residual activity [4] was 15%, the residual activity [5] was 56% and the residual activity [6] was 10%. For the same compound, the residual activity [7] was 138%.
Compound `O=C1Nc2ccc(Cl)cc2/C1=C/c1cc(Cl)c(O)c(Cl)c1` has a residual activity [1] of 84%, a residual activity [2] of 79% and a residual activity [3] of 79%. For the same compound, the residual activity [4] was 44%, the residual activity [8] was 95% and the residual activity [9] was 17%. For the same compound, the residual activity [5] was 99%, the residual activity [6] was 94% and the residual activity [10] was 56%. It also gave a residual activity [11] of 5%, a residual activity [12] of 94% and a residual activity [13] of 83%. The residual activity [14] was 24%, the residual activity [15] was 5% and the residual activity [7] was 17%. For the same compound, the residual activity [16] was 3%, the residual activity [17] was 77% and the residual activity [18] was 30%. For the same compound, the residual activity [19] was 83% and the residual activity [20] was 62%.
With `O=C1Nc2ccccc2/C1=C\c1c(Cl)[nH]c2ccccc12` the residual activity [2] was 84%, the residual activity [4] was 72% and the residual activity [10] was 83%. The residual activity [11] was 73%, the residual activity [12] was 87% and the residual activity [13] was 87%. For the same compound, the residual activity [15] was 26%, the residual activity [7] was 73% and the residual activity [16] was 16%. It also gave a residual activity [19] of 86% and a residual activity [20] of 75%.
`O=C1NC(=O)C(c2c[nH]c3ccccc23)=C1c1c[nH]c2ccccc12` showed a residual activity [2] of 43%, a residual activity [3] of 83% and a residual activity [4] of 28%. The residual activity [8] was 98%, the residual activity [9] was 48% and the residual activity [5] was 81%. The residual activity [6] was 37%, the residual activity [10] was 80% and the residual activity [11] was 41%. The residual activity [14] was 12%, the residual activity [15] was 0% and the residual activity [7] was 23%. For the same compound, the residual activity [16] was 8% and the residual activity [18] was 73%.
Work on `O=C1Cc2c([nH]c3ccc(Br)cc23)-c2ccccc2N1` yielded a residual activity [1] of 98%, a residual activity [2] of 97% and a residual activity [3] of 83%. For the same compound, the residual activity [4] was 74%, the residual activity [8] was 97% and the residual activity [9] was 70%. For the same compound, the residual activity [5] was 60%, the residual activity [6] was 26% and the residual activity [10] was 68%. The residual activity [11] was 40%, the residual activity [12] was 120% and the residual activity [13] was 89%. It also gave a residual activity [14] of 75%, a residual activity [15] of 56% and a residual activity [7] of 100%. The residual activity [16] was 79%, the residual activity [17] was 83% and the residual activity [18] was 79%. It also gave a residual activity [19] of 76% and a residual activity [20] of 75%.
With `CC(C)(C)c1nc2c3ccc(F)cc3c3c(=O)[nH]ccc3c2[nH]1` the residual activity [1] was 45%, the residual activity [2] was 45% and the residual activity [3] was 30%. The residual activity [4] was 19%, the residual activity [8] was 47% and the residual activity [9] was 45%. For the same compound, the residual activity [5] was 29%, the residual activity [6] was 39% and the residual activity [10] was 74%. The residual activity [11] was 60%, the residual activity [12] was 41% and the residual activity [13] was 24%.
In the case of `O=S(=O)(NCCNC/C=C/c1ccc(Br)cc1)c1cccc2cnccc12`, the residual activity [1] is reported as 4%, the residual activity [2] is reported as 4% and the residual activity [3] is reported as 4%. For the same compound, the residual activity [4] was 4%, the residual activity [5] was 26% and the residual activity [6] was 4%. It also gave a residual activity [7] of 139% and a residual activity [16] of 132%.
For `CC(C)(C)n1nc(Cc2cccc3ccccc23)c2c(N)ncnc21`, the residual activity [1] was 109%, the residual activity [2] was 97% and the residual activity [3] was 86%. It also gave a residual activity [4] of 95%, a residual activity [8] of 75% and a residual activity [9] of 33%. The residual activity [10] was 26%, the residual activity [11] was 0% and the residual activity [12] was 98%. The residual activity [13] was 109%, the residual activity [14] was 77% and the residual activity [15] was 106%. For the same compound, the residual activity [7] was 114%, the residual activity [17] was 96% and the residual activity [18] was 95%. The residual activity [19] was 99% and the residual activity [20] was 75%.
`COc1cc2nccc(Oc3ccc(NC(=O)Nc4cc(C)on4)c(Cl)c3)c2cc1OC` showed a residual activity [1] of 101%, a residual activity [2] of 97% and a residual activity [3] of 105%. For the same compound, the residual activity [8] was 99%, the residual activity [9] was 70% and the residual activity [5] was 97%. The residual activity [6] was 108%, the residual activity [10] was 2% and the residual activity [11] was -3%. The residual activity [16] was 103%, the residual activity [17] was 107% and the residual activity [18] was 105%.
`O=C(O)/C=C/c1cc(Br)c(Br)c(Br)c1Br` showed a residual activity [1] of 94%, a residual activity [2] of 65% and a residual activity [3] of 82%. The residual activity [4] was 32%, the residual activity [8] was 83% and the residual activity [9] was 28%. For the same compound, the residual activity [6] was 38%, the residual activity [10] was 102% and the residual activity [11] was 86%. The residual activity [12] was 109%, the residual activity [13] was 63% and the residual activity [14] was 49%. It also gave a residual activity [15] of 6%, a residual activity [7] of 28% and a residual activity [16] of 1%. It also gave a residual activity [17] of 78%, a residual activity [18] of 39% and a residual activity [19] of 73%. The residual activity [20] was 22%.
In the case of `O=c1cc(N2CCNCC2)oc2c(-c3ccccc3)cccc12`, the residual activity [3] is reported as 84%, the residual activity [4] is reported as 81% and the residual activity [8] is reported as 93%. The residual activity [9] was 99%, the residual activity [5] was 105% and the residual activity [6] was 101%. For the same compound, the residual activity [11] was 104%, the residual activity [12] was 84% and the residual activity [13] was 92%. The residual activity [14] was 84%, the residual activity [15] was 54% and the residual activity [7] was 100%. The residual activity [17] was 88%, the residual activity [18] was 76% and the residual activity [19] was 82%. It also gave a residual activity [20] of 55%.
`O=c1cc(N2CCOCC2)oc2c1ccc1ccccc12` was tested, and the residual activity [3] was 91%, the residual activity [4] was 99% and the residual activity [8] was 28%. It also gave a residual activity [9] of 42%, a residual activity [5] of 101% and a residual activity [6] of 98%. The residual activity [11] was 90%, the residual activity [12] was 90% and the residual activity [13] was 89%. It also gave a residual activity [14] of 55%, a residual activity [15] of 13% and a residual activity [7] of 87%. It also gave a residual activity [16] of 45%, a residual activity [17] of 92% and a residual activity [18] of 55%. For the same compound, the residual activity [19] was 56% and the residual activity [20] was 11%.
`Nc1ncnc2c1c(-c1ccc(Oc3ccccc3)cc1)cn2C1CCCC1` gave a residual activity [1] of 102%, a residual activity [2] of 96% and a residual activity [3] of 82%. It also gave a residual activity [4] of 72%, a residual activity [8] of 90% and a residual activity [9] of 46%. The residual activity [5] was 87%, the residual activity [6] was 100% and the residual activity [10] was 2%. It also gave a residual activity [11] of 2%, a residual activity [12] of 97% and a residual activity [13] of 95%. For the same compound, the residual activity [14] was 103%, the residual activity [15] was 88% and the residual activity [7] was 106%. For the same compound, the residual activity [17] was 88%, the residual activity [18] was 88% and the residual activity [19] was 83%. It also gave a residual activity [20] of 50%.
